The record followed here is PubChem BioAssay (NCATS).

The structures appear in SMILES notation. Several values for one entry are separate records, joined by “and”; a condition that tells them apart may be missing. Equal entries are not always repeated. Records with an inconclusive call do not appear. Activity calls are given as the source filed them. Unless noted, calls come from the whole dose curve; as a rule, active = well fitted curve in the direction sought with a large enough effect; inconclusive = small, poorly fitted or top-dose-only effect, or another doubt; inactive = no such curve, though single readings can be large; an effect the other way counts as inactive or inconclusive.

Experiment [1] has as its target Transient receptor potential cation channel subfamily V member 1 (Homo sapiens) (UniProt Q8NER1). In words: HTS Assay for Compounds that Act as Enhancers of the Vanilloid Receptor 1 (AID 488979). Note: 0% is about no effect. Put shortly:
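Calcium influx kinetics via Fluo-8 (480/520 nm) in TRPV1-expressing cells, 2000/well cultured overnight at 35.5C. Compound-alone read 3 min (agonist phase), followed by EC20 capsaicin challenge for 2 min (enhancer phase).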

Experiment [2] addresses Thyrotropin receptor (Homo sapiens) (UniProt P16473). Description: qHTS Assay for Antagonists of the Thyroid Stimulating Hormone Receptor (AID 488980). Note: series mostly up to about 58 µM; 0% is about no effect. Put shortly:
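Cells expressing human TSHR (HEK293) are dispensed in HBSS/HEPES containing 70 uM RO 20-1724, compound is added, then TSH at EC80 (4 nM final). Antibody in lysis buffer follows, 30 minutes at room temperature before HTRF detection.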

In experiment [3] the target is D(1A) dopamine receptor (Homo sapiens) (UniProt P21728). In words: HTS Assay for Allosteric Agonists of the Human D1 Dopamine Receptor: Primary Screen for Agonists (AID 488981). Note: 0% is about no effect. Put shortly: (§1)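 Calcium flux in an inducible, force-coupled HEK293 Trex D1 line (overnight at 30 C): agonist mode is the 180 s kinetic read after compound; potentiator mode is the following 180 s read after dopamine at EC20.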
D(1A) dopamine receptor (Homo sapiens), sequence (P21728 whole entry, looked up): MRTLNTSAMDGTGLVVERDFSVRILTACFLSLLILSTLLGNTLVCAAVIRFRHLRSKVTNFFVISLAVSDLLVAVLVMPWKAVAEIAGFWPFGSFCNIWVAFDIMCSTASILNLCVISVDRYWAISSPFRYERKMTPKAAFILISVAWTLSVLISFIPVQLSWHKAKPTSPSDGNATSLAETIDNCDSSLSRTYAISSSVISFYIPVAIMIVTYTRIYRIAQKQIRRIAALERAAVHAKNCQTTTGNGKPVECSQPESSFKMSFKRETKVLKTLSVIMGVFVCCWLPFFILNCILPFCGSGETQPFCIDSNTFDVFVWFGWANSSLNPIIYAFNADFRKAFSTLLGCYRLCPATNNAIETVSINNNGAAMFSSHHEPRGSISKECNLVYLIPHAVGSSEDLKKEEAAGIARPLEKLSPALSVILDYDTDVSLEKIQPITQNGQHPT

For experiment [4] the target is unchanged. In words: HTS Assay for Allosteric Agonists of the Human D1 Dopamine Receptor: Primary Screen for Antagonists (AID 488983).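 Note: calcium flux response to an EC80 dopamine challenge measured with no-wash dye; nearly all actives have a fitted effect of over 65% in size.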 Note: potency is the fitted concentration of half-maximal effect. Summed up:
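Tetracycline-induced HEK293 T-REx D1 line, force-coupled to calcium flux, read with no-wash calcium dye. Compound added after 10 s baseline, read 180 s for agonism, then EC80 dopamine added and read a further 180 s.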

Experiment [5] in a line: Validation screen for small molecules that induce genotoxicity in human embryonic kidney (HEK293T) cells expressing luciferase-tagged ELG1 (AID 493106). Note: 0% is about no effect. Summed up:
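HEK293T cells expressing luciferase-tagged ELG1, 2,000 cells/well, exposed to compound 16 hr at 37 °C, 5% CO2. Luciferase read after ONE-Glo, 30 min at room temperature; increased signal indicates genetic stress.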

Experiment [6] deals with ATPase family AAA domain-containing protein 5 (Homo sapiens) (UniProt Q96QE3). Description: Validation screen for small molecules that inhibit ELG1-dependent DNA repair in human embryonic kidney (HEK293T) cells expressing luciferase-tagged ELG1 (AID 493107).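 Note: cells co-treated with the DNA-damaging agent 5-fluorouridine alongside compound; series mostly up to about 46 µM; % is set by controls: 0 for no effect and ±100 for the full control effect; inhibitors lower the ELG1-luciferase luminescence signal; nearly all actives have a fitted effect of over 70% in size.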 Put shortly: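 HEK293T cells expressing luciferase-tagged ELG1, 2,000 per well, treated with 5-fluorouridine plus compound for 16 h at 37 C. ONE-Glo luminescence after 30 min at room temperature reports ELG1 reporter level.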
ATPase family AAA domain-containing protein 5 (Homo sapiens), sequence (Q96QE3 whole entry, looked up, the tested form may be a part): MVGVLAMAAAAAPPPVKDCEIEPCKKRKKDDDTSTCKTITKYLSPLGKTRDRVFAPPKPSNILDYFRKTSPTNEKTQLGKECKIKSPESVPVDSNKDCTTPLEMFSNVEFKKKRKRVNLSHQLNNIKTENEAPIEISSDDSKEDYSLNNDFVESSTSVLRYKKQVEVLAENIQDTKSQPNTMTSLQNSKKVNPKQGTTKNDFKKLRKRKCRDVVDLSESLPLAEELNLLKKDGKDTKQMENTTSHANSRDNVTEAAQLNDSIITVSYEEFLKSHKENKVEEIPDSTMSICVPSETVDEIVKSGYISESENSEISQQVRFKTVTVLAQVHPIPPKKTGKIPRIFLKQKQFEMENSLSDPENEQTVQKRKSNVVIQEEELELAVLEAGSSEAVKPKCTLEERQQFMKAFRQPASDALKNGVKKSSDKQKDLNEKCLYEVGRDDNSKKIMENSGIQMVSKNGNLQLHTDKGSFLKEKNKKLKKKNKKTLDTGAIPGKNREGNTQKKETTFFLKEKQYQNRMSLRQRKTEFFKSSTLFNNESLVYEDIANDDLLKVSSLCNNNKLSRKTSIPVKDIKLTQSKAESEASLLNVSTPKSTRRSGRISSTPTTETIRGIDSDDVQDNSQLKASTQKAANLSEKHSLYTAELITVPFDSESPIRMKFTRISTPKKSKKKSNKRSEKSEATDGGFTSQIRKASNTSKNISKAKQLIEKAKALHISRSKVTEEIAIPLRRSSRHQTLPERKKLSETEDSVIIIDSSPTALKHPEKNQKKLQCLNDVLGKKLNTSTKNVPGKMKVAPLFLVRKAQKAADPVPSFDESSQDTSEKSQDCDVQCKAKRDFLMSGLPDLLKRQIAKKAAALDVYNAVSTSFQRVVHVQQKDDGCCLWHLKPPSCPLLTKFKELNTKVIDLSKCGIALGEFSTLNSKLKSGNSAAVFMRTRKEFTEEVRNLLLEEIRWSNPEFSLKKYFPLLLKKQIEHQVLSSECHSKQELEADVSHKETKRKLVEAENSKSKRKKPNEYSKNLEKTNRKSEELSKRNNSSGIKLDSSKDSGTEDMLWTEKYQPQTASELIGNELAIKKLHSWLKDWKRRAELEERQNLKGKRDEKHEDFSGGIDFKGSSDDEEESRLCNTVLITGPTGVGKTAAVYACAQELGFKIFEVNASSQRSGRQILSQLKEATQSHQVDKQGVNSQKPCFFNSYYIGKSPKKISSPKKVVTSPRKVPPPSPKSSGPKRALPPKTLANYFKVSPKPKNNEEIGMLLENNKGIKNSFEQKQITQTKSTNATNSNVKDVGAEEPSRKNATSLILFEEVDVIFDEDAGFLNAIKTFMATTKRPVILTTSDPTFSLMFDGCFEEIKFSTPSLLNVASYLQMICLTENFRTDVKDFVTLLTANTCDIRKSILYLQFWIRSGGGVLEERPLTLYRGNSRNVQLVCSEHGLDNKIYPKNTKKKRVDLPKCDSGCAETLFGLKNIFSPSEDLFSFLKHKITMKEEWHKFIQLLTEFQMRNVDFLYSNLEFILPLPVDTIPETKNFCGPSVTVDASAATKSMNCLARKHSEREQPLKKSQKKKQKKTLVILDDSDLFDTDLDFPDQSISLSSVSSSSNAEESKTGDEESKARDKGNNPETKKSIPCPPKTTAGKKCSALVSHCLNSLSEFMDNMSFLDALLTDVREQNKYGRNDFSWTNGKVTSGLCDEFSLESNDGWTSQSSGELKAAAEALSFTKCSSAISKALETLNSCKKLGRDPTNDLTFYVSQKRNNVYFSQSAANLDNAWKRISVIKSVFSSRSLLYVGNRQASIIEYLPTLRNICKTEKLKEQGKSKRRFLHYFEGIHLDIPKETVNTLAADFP

For experiment [7], the target named is Thyrotropin-releasing hormone receptor (Homo sapiens) (UniProt P34981). In words: qHTS for Small Molecule Agonists and Allosteric Enhancers of Human TRH Receptor: Validation Screen for Agonists (AID 493127;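 active = calcium activation more than 3 SD above the typical response in the agonist read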; note: 0% is about no effect). Particulars: TRH receptor agonist cell assay; at 2 µM; stronger effect = higher value. Summed up: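 TRHR cells loaded with fluo-8 calcium dye; FDSS kinetic fluorescence (Ex 480/Em 530) read at 1 s/cycle after 23 nL compound addition. Agonist-mode calcium response recorded before the 10 nM TRH (EC20) addition.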
Thyrotropin-releasing hormone receptor (Homo sapiens), sequence (P34981 whole entry, looked up): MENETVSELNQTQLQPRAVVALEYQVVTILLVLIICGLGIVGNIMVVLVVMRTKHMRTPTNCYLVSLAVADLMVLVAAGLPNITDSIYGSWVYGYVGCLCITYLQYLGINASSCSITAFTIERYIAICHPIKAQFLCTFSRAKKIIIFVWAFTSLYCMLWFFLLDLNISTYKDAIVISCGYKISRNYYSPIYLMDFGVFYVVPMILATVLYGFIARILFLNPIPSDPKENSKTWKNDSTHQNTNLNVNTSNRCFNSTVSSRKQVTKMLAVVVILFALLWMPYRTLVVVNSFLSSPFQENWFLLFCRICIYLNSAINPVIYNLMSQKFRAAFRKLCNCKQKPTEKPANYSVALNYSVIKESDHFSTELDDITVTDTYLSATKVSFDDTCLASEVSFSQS
A general note: In qHTS, concentration-response curves come from the screen itself.

Experiment [8] in a line: Nrf2 qHTS screen for inhibitors: Validation (AID 493153; active = well fitted inhibition curve with a large enough effect in the main read-out, with a control signal flat, not every such curve was filed as active). As to conditions: viability change: measured here: cytotoxicity max response. Put shortly:
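A549 cells carrying ARE-firefly luciferase reporter, 5000 cells/well in 5% FBS OPTI-MEM, treated with compound over a concentration series for 18-24 h at 37 C. Luciferase luminescence gave Nrf2 activity; CellTiter-Fluor fluorescence gave viability.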

Experiment [9] is described as follows: qHTS for Inhibitors of Cell Surface uPA Generation: Validation Assay (AID 493164). Note: 0% is about no effect. Summed up:
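RAW 264.7 cells (4000/well) were plated overnight, then exposed for 18 h at 37 C, 5% CO2 to compounds in a 7-point 1:5 titration (2.45 nM–38.3 uM final). Intracellular ATP was read by ATP-Lite luminescence.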

Experiment [10] deals with Galactokinase (Homo sapiens) (UniProt P51570). Description: qHTS Validation Assay for Inhibitors of Human Galactokinase (GALK) (AID 493189). Note: 0% is about no effect. Summed up: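 Compounds were pin-transferred into ATP buffer, then GALK-galactose mix was added (final 5 nM enzyme, 100 uM galactose, 35 uM ATP). After 1 h at room temperature, remaining ATP was measured luminescently.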
Galactokinase (Homo sapiens), sequence (P51570 whole entry, looked up): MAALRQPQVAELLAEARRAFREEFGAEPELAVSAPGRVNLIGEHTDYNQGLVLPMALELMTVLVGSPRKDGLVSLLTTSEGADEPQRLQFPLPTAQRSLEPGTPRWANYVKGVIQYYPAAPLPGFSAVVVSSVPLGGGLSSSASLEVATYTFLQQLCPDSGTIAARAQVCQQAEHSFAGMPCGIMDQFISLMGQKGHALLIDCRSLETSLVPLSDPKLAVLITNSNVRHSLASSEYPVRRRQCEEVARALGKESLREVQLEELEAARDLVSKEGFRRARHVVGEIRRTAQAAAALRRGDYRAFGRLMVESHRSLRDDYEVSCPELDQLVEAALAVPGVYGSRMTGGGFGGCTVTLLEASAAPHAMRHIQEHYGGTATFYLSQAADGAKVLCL
Experiment [11] is described as follows: Validation screen for small molecules that induce DNA re-replication in SW480 colon adenocarcinoma cells (AID 504364). Note: 0% is about no effect. Put shortly: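 SW480 cells (250/well) exposed 48 h at 37 C, 5% CO2, then Hoechst-stained 40 min. Nuclear DNA content imaged by fluorescence scanning (405 nm excitation, 500-530 nm emission); re-replication scored as increased nuclei with elevated intensity.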

The target of experiment [12] is Peptidyl-prolyl cis-trans isomerase NIMA-interacting 1 (Homo sapiens) (UniProt Q13526). Description: qHTS Validation Assay to Find Inhibitors of Pin1 (AID 504536; active = well fitted inhibition curve with a large enough effect in the polarisation, with a control signal flat, not every such curve was filed as active; the % refers to the polarisation;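 note: 0% = full Pin1 enzyme wells and -100% = no-enzyme wells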). Summed up:
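Fluorescence polarization competition: compounds (titration) displace HiFluor-488-labeled Pin1-1b peptide from Pin1 (0.3 uM final) in pH 7.5 HEPES buffer with DTT, 10 min at room temperature; %Activity normalized to no-enzyme wells, curves fitted.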

Experiment [13] deals with Phosphoglycerate kinase, glycosomal (Trypanosoma brucei brucei) (UniProt P07378). Description: qHTS Validation Assay to Find Inhibitors of Phosphoglycerate Kinase (AID 504547).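 Note: control wells lack PGK and mark full inhibition.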 Summed up:
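Inhibition of the enzyme is judged by a Kinase-Glo Plus luminescent signal following a one-hour incubation at room temperature. Because 1,3-BPG is unstable, it is made in situ by GAPDH at 100nM final; no-PGK wells define the baseline.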

Experiment [14] deals with phosphoglycerate mutase (Leishmania major) (UniProt Q4Q090). Description: qHTS Validation Assay to Find Inhibitors of Phosphoglycerate Mutase (AID 504548).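 Note: end-point luminescence from Kinase-GloPlus after the PGAM reaction; series mostly up to about 58 µM; % is set by controls: 0 for no effect and ±100 for the full control effect.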 Put shortly:
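L. major PGAM (1.25nM final) was added to substrate buffer and pinned compound, incubated 45 minutes at room temperature, then Kinase-GloPlus added; luminescence read after 10 minutes. Buffer: 100 mM TEA pH 7.6, 5 mM MgCl2, 0.01% Tween-20.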

Experiment [15] can be described thus: Inducers of the Endoplasmic Reticulum Stress Response (ERSR) in human glioma: Validation (AID 504836). Note: 0% is about no effect. Summed up: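 ERSR induction read as luciferase luminescence (Bright-Glo, 10 min at room temperature) in stably transfected human U87-MG glioma cells exposed to compounds for 16 h, using GRP78 as sensor.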
In experiment [16] the target is Ubiquitin carboxyl-terminal hydrolase 1 (Homo sapiens) (UniProt O94782). Description: Inhibitors of USP1/UAF1: Pilot qHTS (AID 504865).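 Note: rhodamine fluorescence freed from ubiquitin-rhodamine substrate followed over time; top concentration of the series differs between compounds; % is set by controls: 0 for no effect and ±100 for the full control effect; nearly all actives have a fitted effect of over 35% in size.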 Put shortly:
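Kinetic fluorescence assay: 1nM USP1/UAF1, 15 min compound preincubation, then 150nM Ub-Rho; 480/540 nm.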

A short description of experiment [17]: qHTS for Inhibitors of ATXN expression: Validation of Cytotoxic Assay (AID 588349). Note: % is set by controls: 0 for no effect and ±100 for the full control effect. Put shortly:
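HEK293 cells treated with titrated compound for 72 hr at 37 degrees C; viability read as intracellular ATP by CellTiter Glo luminescence.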

Experiment [18] has as its target D(1A) dopamine receptor (Homo sapiens) (UniProt P21728). Description: HTS Assay for Allosteric Agonists of the Human D1 Dopamine Receptor: Primary Screen for Potentiators (AID 488982). Note: 0% is about no effect. Put shortly:
as §1

Thyrotropin receptor (Homo sapiens), sequence (P16473 whole entry, looked up): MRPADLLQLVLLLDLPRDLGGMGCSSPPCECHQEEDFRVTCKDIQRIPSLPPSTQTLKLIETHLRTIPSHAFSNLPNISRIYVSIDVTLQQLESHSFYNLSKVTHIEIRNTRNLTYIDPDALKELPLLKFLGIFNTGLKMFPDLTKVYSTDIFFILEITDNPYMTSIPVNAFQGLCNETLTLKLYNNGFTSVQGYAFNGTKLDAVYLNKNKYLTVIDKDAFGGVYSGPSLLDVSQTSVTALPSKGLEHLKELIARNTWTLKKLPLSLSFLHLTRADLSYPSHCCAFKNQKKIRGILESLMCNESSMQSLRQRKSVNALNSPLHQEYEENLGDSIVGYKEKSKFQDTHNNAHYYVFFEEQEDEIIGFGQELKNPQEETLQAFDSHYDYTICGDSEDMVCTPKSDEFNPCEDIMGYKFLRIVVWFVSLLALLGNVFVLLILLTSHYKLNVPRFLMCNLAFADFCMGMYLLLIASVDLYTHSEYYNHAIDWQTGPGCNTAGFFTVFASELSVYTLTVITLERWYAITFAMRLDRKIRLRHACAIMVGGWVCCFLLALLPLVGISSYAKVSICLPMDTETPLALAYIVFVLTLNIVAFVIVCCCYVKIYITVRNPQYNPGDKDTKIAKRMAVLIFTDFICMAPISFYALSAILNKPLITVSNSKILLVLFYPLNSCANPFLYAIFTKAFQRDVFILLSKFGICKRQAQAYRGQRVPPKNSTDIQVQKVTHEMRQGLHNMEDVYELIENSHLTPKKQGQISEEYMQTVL
Phosphoglycerate kinase, glycosomal (Trypanosoma brucei brucei), sequence (P07378 whole entry, looked up): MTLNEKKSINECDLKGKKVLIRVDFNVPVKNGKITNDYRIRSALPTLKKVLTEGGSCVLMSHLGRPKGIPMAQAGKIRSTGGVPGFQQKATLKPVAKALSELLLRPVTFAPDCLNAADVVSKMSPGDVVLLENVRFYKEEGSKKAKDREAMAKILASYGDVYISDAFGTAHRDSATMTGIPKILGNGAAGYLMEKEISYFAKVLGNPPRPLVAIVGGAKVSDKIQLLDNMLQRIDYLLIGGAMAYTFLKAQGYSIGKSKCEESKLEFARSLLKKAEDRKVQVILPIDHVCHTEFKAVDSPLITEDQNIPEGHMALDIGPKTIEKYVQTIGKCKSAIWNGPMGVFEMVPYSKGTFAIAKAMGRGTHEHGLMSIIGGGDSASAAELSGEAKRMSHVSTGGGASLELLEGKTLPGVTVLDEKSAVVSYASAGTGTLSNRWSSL
phosphoglycerate mutase (Leishmania major), sequence (Q4Q090 1-553): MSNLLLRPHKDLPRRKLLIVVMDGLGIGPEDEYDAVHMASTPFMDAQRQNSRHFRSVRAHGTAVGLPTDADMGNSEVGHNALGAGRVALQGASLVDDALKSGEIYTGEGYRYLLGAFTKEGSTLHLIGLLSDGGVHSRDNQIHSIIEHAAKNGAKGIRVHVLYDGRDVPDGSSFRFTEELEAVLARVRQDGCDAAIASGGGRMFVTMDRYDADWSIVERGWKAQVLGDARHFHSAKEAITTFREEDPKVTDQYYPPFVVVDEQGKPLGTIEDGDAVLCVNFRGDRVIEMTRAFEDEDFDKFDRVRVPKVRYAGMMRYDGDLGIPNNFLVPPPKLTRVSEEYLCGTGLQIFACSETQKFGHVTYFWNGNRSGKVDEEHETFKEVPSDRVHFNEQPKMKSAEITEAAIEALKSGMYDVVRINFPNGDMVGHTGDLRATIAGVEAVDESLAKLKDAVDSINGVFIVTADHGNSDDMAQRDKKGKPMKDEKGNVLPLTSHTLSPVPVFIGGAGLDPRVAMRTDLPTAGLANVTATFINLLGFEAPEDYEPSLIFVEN
Peptidyl-prolyl cis-trans isomerase NIMA-interacting 1 (Homo sapiens), sequence (Q13526 whole entry, looked up): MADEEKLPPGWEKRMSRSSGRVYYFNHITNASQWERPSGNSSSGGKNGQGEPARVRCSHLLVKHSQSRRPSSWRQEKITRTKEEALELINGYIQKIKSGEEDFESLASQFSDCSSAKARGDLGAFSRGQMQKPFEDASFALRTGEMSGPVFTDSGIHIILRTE

In the case of `CC1=NN=C(c2ccc(N)cc2)c2cc3c(cc2C1)OCO3`, the outcome in experiment [1], in [2], in experiment [5], in [8], in experiment [9] and in experiment [10] was inactive. Further, the compound was called inactive in experiment [11], in experiment [12], in experiment [13], in experiment [14] and in experiment [17]. Moreover, the Potency result in experiment [3], in experiment [4], in experiment [6], in experiment [15] and in experiment [16] was “inactive” in each case. The activation in experiment [7] was 0.438% (inactive). In [8], the viability change is -4.5%.

Take `NCCc1c[nH]c2ccc(O)cc12`: the outcome in [1], in [2], in experiment [5], in [8], in [9] and in [10] was inactive. The result in experiment [11], in experiment [12], in [13], in experiment [14] and in experiment [17] was inactive. For the same compound, the Potency entry in experiment [3], in experiment [4], in experiment [6] and in [16] was “inactive” each time. In addition, in experiment [7], the activation is 1.44% (inactive). In addition, in [8], the viability change is 0.321%.

As for `CS(=N)(=O)CC[C@H](N)C(=O)O` (stereo partly drawn), the outcome in experiment [1], in experiment [2], in experiment [18], in experiment [5], in experiment [8] and in [9] was inactive. Also, the compound was classed as inactive in [10], in experiment [11], in experiment [12], in [13], in experiment [14] and in [17]. In addition, the Potency result in experiment [3], in [4], in experiment [6], in experiment [15] and in experiment [16] was “inactive” each time. Moreover, the activation in experiment [7] is 0.312% (inactive). Besides, in experiment [8], the viability change is 3.11%.

Regarding `COc1cc(C(O)CN)ccc1O` (stereo not drawn), the result in experiment [1], in experiment [2], in experiment [18], in experiment [5], in experiment [8] and in [9] was inactive. For the same compound, the outcome in experiment [10], in [11], in experiment [12], in [13], in experiment [14] and in experiment [17] was inactive. Further, the Potency entry in experiment [3], in experiment [4], in experiment [6] and in experiment [16] was “inactive” each time. In experiment [7], the activation was 0.375% (inactive). Besides, the viability change in experiment [8] is -5.73%.

As for `CCCN(CCC)[C@@H]1CCc2ccc(O)cc2C1`, the outcome in experiment [1], in [2], in [5], in experiment [8], in experiment [9] and in [10] was inactive. Also, the compound was classed as inactive in experiment [11], in experiment [12], in experiment [13], in experiment [14] and in experiment [17]. Further, the Potency result in [3], in experiment [6], in experiment [15] and in experiment [16] was “inactive” each time. Also, the Potency in experiment [4] is 10 µM (active). Besides, in experiment [7], the activation is 0.938% (inactive). Also, the viability change in experiment [8] stood at 2.19%.

Turning to `CCCN1CCO[C@@H]2c3cc(O)ccc3OC[C@H]21`, the outcome in experiment [1], in [2], in experiment [5], in [8], in [9] and in experiment [10] was inactive. The call in experiment [11], in experiment [12], in experiment [13], in experiment [14] and in [17] was inactive. The Potency entry in experiment [3], in experiment [4], in experiment [6], in [15] and in experiment [16] was “inactive” in each case. The activation in experiment [7] was 1.06% (inactive) and 0% (inactive). Also, in experiment [8], the viability change is -0.639% and -4.02%.
